HCMV inh: human cytomegalovirus inhibition | HFF cells, HCMV-luciferase reporter, 72 h; hits give low values | 410,000 tested, 4.5% active | activity change, negative = inhibition, % at 57.5 µM; in the data active = activity change below about -60%; inconclusive = no clear call, values can overlap the other calls; inactive = above about -39%; also: % is scaled to controls: 0 for no effect and ±100 for the full control effect
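Two compound doses tested in HFFs infected with HCMV-luciferase, MOI 1 PFU/cell, 72 h at 37C. Lysate luminescence read with OneGlo; data normalized against buffer-only and 10uM Salinomycin inhibitor controls.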
SARS PLP yeast: inhibitors of SARS-CoV papain-like protease in yeast | Potency, µM (series often up to 32.9 µM), for inactives: at the highest dose activity, positive = growth rescue, hits mostly activators | 330,000 tested, 0.19% active | AID 485353 | S. cerevisiae expressing SARS-CoV PLpro, growth rescue; calls by dose curve; also: potency is read from the fitted curve at half-maximal effect; 0% is about no effect; nearly all actives have a fitted effect of over 55% in size
Pf growth 48h: P. falciparum growth inhibition at 48 hours (one generation); 310,000 tested, 5.9% active; P. falciparum luciferase growth in erythrocytes, 48 h; AID 504832; Potency, µM (series often up to 28.7 µM), without a hit: at the highest dose activity change, negative = inhibition, usual class: inhibitors; also: potency is read from the fitted curve at half-maximal effect; % is scaled to controls: 0 for no effect and ±100 for the full control effect
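Luciferase-expressing P. falciparum in infected erythrocytes (2% hematocrit, 0.1% parasitemia final) in RPMI 1640/0.5% Albumax were exposed to compound for 48 hours at 37 C, 5% CO2; growth read as luminescence.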
HCV inhibitor: HCV inhibition. Potency, µM (series often up to 41.8 µM), without a hit: at the highest dose activity change, negative = inhibition, most hits filed as inhibitors. AID 651820. 340,000 tested, 3.4% active. Huh7.5.1 HCVcc-Cre infection, luciferase reporter, 44 h; also: potency is read from the fitted curve at half-maximal effect; % is scaled to controls: 0 for no effect and ±100 for the full control effect
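Infectious HCVcc-Cre (~0.5 moi) was added to cells just after compound, with cells seeded 4 h earlier at 1,000 per well. Luciferase activity after 44 h culture reported infection; substrate was incubated 15 min at room temperature before reading.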
Pf growth 96h: inhibits malaria parasite growth, 96 h; Potency, µM (highest dose often 28.7 µM), for the others: top-dose activity change, negative = inhibition, actives largely listed as inhibitors; 320,000 tested, 6.9% active; P. falciparum luciferase reporter growth, 96 h; also: potency is read from the fitted curve at half-maximal effect; % is scaled to controls: 0 for no effect and ±100 for the full control effect
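Compounds incubated with erythrocytes infected by luciferase-expressing P. falciparum (2% hematocrit, 0.05% parasitemia final) for 96 hours, 37 C in 5% CO2. Growth inhibition scored as decreased luciferase luminescence.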
Sm TGR block: inhibitors of Schistosoma mansoni thioredoxin glutathione reductase. 360,000 tested, 3% active. Q962Y6. Potency, µM (doses to about 114 µM), for inactives: at the top dose activity change, negative = inhibition, most hits filed as inhibitors. purified TGR, DTNB reduction, TNB absorbance 405 nm; also: potency is read from the fitted curve at half-maximal effect; % is scaled to controls: 0 for no effect and ±100 for the full control effect; nearly all actives have a fitted effect of over 60% in size
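TGR 20 nM + NADPH 100 uM (dispensed conc.), cpd preinc 15 min RT; start with NADPH (500 uM addition) then DTNB (15 mM addition). Kinetic TNB absorbance, 405 nm filter. Four-parameter Hill fit across titration.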
Numbers without * were called inactive; [ ] = dose if it differs, or a comment. Shown are actives, neighbours in structure and some others; about 15% of the full set was active somewhere. Unless noted, calls follow the shape of the dose curve; as a rule, active = well fitted curve in the direction sought with a large enough effect; inconclusive = small, poorly fitted or top-dose-only effect, or another doubt; inactive = no such curve, though single readings can be large; an effect the other way counts as inactive or inconclusive.

How did CON1C(=O)C(=O)N(OC)C(C)(C)C1C (centres undefined) do in these assays?
HCMV inh: inconclusive; SARS PLP yeast: 4.9%; Pf growth 48h: -0.9%; HCV inhibitor: 14.5%; Pf growth 96h: 44.8%; Sm TGR block: -6.5%

What do the screens show for `C=CCc1c(C)nc(SC)nc1Nc1ccc(C)cc1`?
HCMV inh: inconclusive; SARS PLP yeast: -27.0%; Pf growth 48h: -18.8%; HCV inhibitor: 10µM*; Sm TGR block: 4.6%

What do the screens show for `CC1(C)NC(=O)N(CC(=O)N2CCN(S(=O)(=O)c3ccccc3C(F)(F)F)CC2)C1=O`?
HCMV inh: -11.4; SARS PLP yeast: -5.2%; Pf growth 48h: inconclusive; HCV inhibitor: -13.9%; Pf growth 96h: -30.8%; Sm TGR block: 2.0%

Results for CC(=C/c1ccccc1)/C=N/n1c(C)n[nH]c1=S ?
HCMV inh: -8.9; SARS PLP yeast: 0.6%; Pf growth 48h: 9.6%; HCV inhibitor: 13.8%; Pf growth 96h: 11.7µM*; Sm TGR block: 2.4%

What do the screens show for `CCOC(=O)N1C(=O)[C@](c2ccc(Cl)cc2)(C(C)C)N1C(=O)OCC`?
HCMV inh: -90.0*; SARS PLP yeast: -16.6%; Pf growth 48h: -1.2%; HCV inhibitor: 12.9%; Pf growth 96h: 45.4%; Sm TGR block: 17.8µM*

Results for COc1ccc(-n2nnnc2SCC(=O)NCCc2ccc(OC)c(OC)c2)cc1 ?
HCMV inh: 4.5; SARS PLP yeast: -3.1%; Pf growth 48h: -12.8%; HCV inhibitor: -18.5%; Pf growth 96h: 5.22µM*; Sm TGR block: -26.2%

How did CCCSc1nsc(NC(=O)C(c2ccccc2)c2ccccc2)n1 do in these assays?
SARS PLP yeast: 3.5%; HCV inhibitor: inconclusive; Pf growth 96h: inconclusive; Sm TGR block: 5.1%

What do the screens show for `O=S1(=O)CC(O)C(O)CS1` (centres undefined)?
HCMV inh: 7.1

What do the screens show for `CCN1C(=O)[C@H]2[C@@H](c3ccc(-c4ccc(C(C)=O)cc4)cc3)N3CCCC[C@@]3(C(=O)OC)[C@H]2C1=O`?
HCMV inh: 11.6; SARS PLP yeast: -1.7%; Pf growth 48h: inconclusive; HCV inhibitor: 9.0%; Pf growth 96h: 11.7µM*; Sm TGR block: -15.2%

What do the screens show for `Cc1ccc(NCCC(=O)c2ccc(Br)cc2)cc1`?
HCMV inh: -22.3; SARS PLP yeast: -6.7%; Pf growth 48h: 0.6%; HCV inhibitor: 0.4%; Pf growth 96h: 71.2%; Sm TGR block: 7.08µM*

Results for CCC1=C(OC(=O)N(CC)CC)N2C(=O)OC(=NCc3ccccc3)[C@]2(C)[C@H]2C1=CC[C@H]1C(=O)NC(=O)[C@H]12 ?
HCMV inh: -18.8; SARS PLP yeast: 1.4%; Pf growth 48h: inconclusive; HCV inhibitor: 57.0%[8.37 µM]; Pf growth 96h: -3.7%; Sm TGR block: -5.8%

What do the screens show for `COc1cc(/C=N/Nc2nc3ccccc3[nH]2)ccc1O`?
HCMV inh: 21.4; SARS PLP yeast: -10.4%; Pf growth 48h: 0.828µM*; HCV inhibitor: 7.2%; Pf growth 96h: inconclusive; Sm TGR block: -6.2%

How did COc1ccccc1C1CC(c2ccc(NS(C)(=O)=O)cc2)=NN1C(=O)c1ccccc1 (centres undefined) do in these assays?
HCMV inh: 12.8; SARS PLP yeast: 0.3%; Pf growth 48h: 2.08µM*; HCV inhibitor: 14.6%; Pf growth 96h: inconclusive; Sm TGR block: -0.4%

Results for Cc1cc(NC(=O)CCC(=O)N(c2ccc(F)cc2)C(C(=O)NC2CCCC2)c2ccc(C)o2)no1 (centres undefined) ?
HCMV inh: -20.1; SARS PLP yeast: 0.4%; Pf growth 48h: 9.28µM*; HCV inhibitor: -10.8%; Pf growth 96h: 32.4%; Sm TGR block: 2.4%

Results for Cc1nc(-c2ccncc2)nc(NCCNc2ccc(C(F)(F)F)cn2)c1Cl ?
HCMV inh: -30.0; SARS PLP yeast: -5.0%; Pf growth 48h: 3.7µM*; HCV inhibitor: inconclusive; Pf growth 96h: 2.33µM*; Sm TGR block: 6.1%

How did Cc1cccc(N/N=C(\C=N\N)C(=O)c2ccc(Br)cc2)c1 do in these assays?
SARS PLP yeast: -11.1%; Pf growth 48h: 11.7µM*; Pf growth 96h: -25.7%; Sm TGR block: 4.1%

How did CCN(CC)C(=O)Cn1cc(/C=C(\C#N)C(=O)N2CCN(c3ccccc3)CC2)c2ccccc21 do in these assays?
HCMV inh: 3.8; SARS PLP yeast: 1.6%; Pf growth 48h: inconclusive; HCV inhibitor: inconclusive; Pf growth 96h: 10.4µM*; Sm TGR block: -21.5%

How did CCCNC(=O)Cn1c(=O)n(C)c2ccccc21 do in these assays?
HCMV inh: 8.0; SARS PLP yeast: 0.5%; Pf growth 48h: -1.2%; HCV inhibitor: 16.8%; Pf growth 96h: -19.7%; Sm TGR block: 9.3%

Results for COc1ccc(S(=O)(=O)N(CC(=O)NCc2ccco2)c2ccccc2)cc1 ?
HCMV inh: -33.9; SARS PLP yeast: -5.8%; HCV inhibitor: -18.2%; Pf growth 96h: inconclusive; Sm TGR block: -7.7%

How did O=S(=O)(NC(=S)NC1CCCCC1)c1ccc(Cl)cc1 do in these assays?
HCMV inh: -13.9; SARS PLP yeast: -1.0%; Pf growth 48h: 40.2%; HCV inhibitor: 16.5%; Pf growth 96h: 0.522µM*; Sm TGR block: 12.6µM*

Results for CCC(C)NC(=O)c1ccccc1NC(=O)CN(c1ccc(OC)cc1)S(C)(=O)=O (centres undefined) ?
HCMV inh: 2.8; SARS PLP yeast: 6.1%; HCV inhibitor: -0.1%; Pf growth 96h: -25.8%; Sm TGR block: 5.1%

How did O=C(NCc1nnnn1-c1ccc(F)cc1)c1ccc([N+](=O)[O-])o1 do in these assays?
HCMV inh: inconclusive; SARS PLP yeast: -3.4%; Pf growth 48h: inconclusive; HCV inhibitor: inconclusive; Pf growth 96h: -5.9%; Sm TGR block: inconclusive

How did O=C(COc1cccnc1[N+](=O)[O-])c1c[nH]c2ccccc12 do in these assays?
HCMV inh: 0.0; SARS PLP yeast: -1.5%; Pf growth 48h: 6.2%; HCV inhibitor: 8.2%; Pf growth 96h: 15.9%; Sm TGR block: -28.1%

Results for CCn1cc(C(=O)NCc2ccc(Cl)cc2)c(=O)c2cc(S(=O)(=O)N(C)C)ccc21 ?
HCMV inh: -71.0*; SARS PLP yeast: 5.7%; Pf growth 48h: inconclusive; HCV inhibitor: inconclusive; Pf growth 96h: -4.9%; Sm TGR block: -19.4%

What do the screens show for `Cc1nn(-c2ccccc2)c2c1C(O)CC(C)(C)C2` (centres undefined)?
HCMV inh: -37.4; SARS PLP yeast: -0.3%; Pf growth 48h: -6.8%; HCV inhibitor: 6.4%; Pf growth 96h: 30.7%; Sm TGR block: -7.5%

How did CCOc1ccc2nc(SCC(=O)NCC3CCCO3)c(C#N)cc2c1 (centres undefined) do in these assays?
HCMV inh: -13.5; SARS PLP yeast: 1.8%; Pf growth 48h: 14.9%; HCV inhibitor: -11.5%; Pf growth 96h: 7.6%; Sm TGR block: 10.4%

Results for O=Nc1c(O)n(Cc2ccc(Cl)cc2Cl)c2ccccc12 ?
HCMV inh: inconclusive; SARS PLP yeast: -39.6%; Pf growth 48h: inconclusive; HCV inhibitor: 2.1%; Pf growth 96h: 8.28µM*; Sm TGR block: 22.2%

Screening data: PubChem, National Center for Advancing Translational Sciences (NCATS)
